# Results filed as inconclusive are left out. The source made the active and inactive calls. Rule as the data show it, unless noted: active = percent of DMSO control GFP below about 86%; inactive = the rest, inconclusive results apart.
# What was measured:
# [1] = rapamycin-like changes in RPL19A-GFP expression – cell-based, S. cerevisiae, multiplex flow cytometry, primary screen (AID 1862);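 also: lower values mimic rapamycin by blocking the RPL19A rise seen in DMSO cells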; settings: S. cerevisiae RPL19A-GFP strain, flow cytometry fluorescence, 3 h; at 10 µM; stronger effect = lower value
# [2] = TOR pathway GLN3 branch reporter MEP2-GFP changes – S. cerevisiae, multiplex flow cytometry, primary screen (AID 1867;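 active = GFP response, as percent of the DMSO control, above the screen-wide mean plus 3 SD, about 139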;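 also: median GFP channel fluorescence of barcode-gated MEP2-GFP cells measured by flow cytometry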); settings: S. cerevisiae MEP2-GFP strain, 3 h, at 10 µM, stronger effect = higher value, 100% means same as DMSO wells
# [3] = TOR pathway RTG branch CIT2 reporter changes – S. cerevisiae, GFP fusion, multiplex flow cytometry, primary screen (AID 1870;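 active = percent response above a set limit, the screen-wide mean plus 3 SD, cut at about 130% in these data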;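 also: barcoded CIT2-GFP strain pooled with four other GFP strains with rapamycin as positive control; median GFP fluorescence per well over plate mean of DMSO wells so 100% = DMSO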); settings: S. cerevisiae CIT2-GFP expression, 3 h, at 10 µM, stronger effect = higher value
# [4] = TOR pathway LAP4-GFP level changes – S. cerevisiae, multiplex flow cytometry, primary screen (AID 1873;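 active = GFP signal, as percent of the solvent control, above the screen mean plus 3 SD, about 149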); settings: S. cerevisiae LAP4-GFP expression, 3 h, at 10 µM, stronger effect = higher value
# [5] = yeast AGP1-GFP level changes, GLN3 branch – cell-based, multiplex flow cytometry, S. cerevisiae, primary screen (AID 1887;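 active = GFP signal above the screen-wide mean plus 3 SD, that is over about 124.5% of the solvent control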;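 also: AGP1-GFP fusion strain of S. cerevisiae within a five-strain barcoded multiplex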); settings: 3 h, at 10 µM, stronger effect = higher value
# [6] = reduced mouse 2C T cell binding to pMHC/ICAM-1 vesicles – MLPCN validation set, flow cytometry, LFA-1/ICAM-1 modulator project, pilot screen (AID 2523;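 active = response below a set limit, under 55% cells CD8-positive and vesicle-bound, and CD8 cells' 90th-percentile brightness under 279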;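 as to vesicle binding response: mean PE anti-B7-1 fluorescence of CD8+ cells relative to row control; 100% = QL9-loaded vesicles with DMSO vehicle in the same plate row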); settings: 2C mouse CD8+ T cells, at 7 µM, stronger effect = lower value; double positive events: measured here: CD8+/vesicle+ event percentage
# [7] = molecular target: Integrin beta-1 (Homo sapiens) + Integrin alpha-4 (Homo sapiens) (UniProt P13612+P05556); test: alpha4beta1 integrin LIBS antibody binding reduction – U937 cells, HUTS-21 mAb, flow cytometry, validation set, VLA-4 allosteric modulator project, pilot screen (AID 2674;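 active = inhibition above 50%, about 3 SD of the validation set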;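 also: antibody binding induced by the VLA-4 ligand LDV present at three times its Kd; 0% = LDV ligand with antibody and no compound and 100% = antibody without LDV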); settings: HUTS-21 LIBS mAb binding, at 6.7 µM, stronger effect = higher value, binding induced by LDV ligand
# Chain of Integrin beta-1 (Homo sapiens) + Integrin alpha-4 (Homo sapiens) (P05556 whole entry, looked up): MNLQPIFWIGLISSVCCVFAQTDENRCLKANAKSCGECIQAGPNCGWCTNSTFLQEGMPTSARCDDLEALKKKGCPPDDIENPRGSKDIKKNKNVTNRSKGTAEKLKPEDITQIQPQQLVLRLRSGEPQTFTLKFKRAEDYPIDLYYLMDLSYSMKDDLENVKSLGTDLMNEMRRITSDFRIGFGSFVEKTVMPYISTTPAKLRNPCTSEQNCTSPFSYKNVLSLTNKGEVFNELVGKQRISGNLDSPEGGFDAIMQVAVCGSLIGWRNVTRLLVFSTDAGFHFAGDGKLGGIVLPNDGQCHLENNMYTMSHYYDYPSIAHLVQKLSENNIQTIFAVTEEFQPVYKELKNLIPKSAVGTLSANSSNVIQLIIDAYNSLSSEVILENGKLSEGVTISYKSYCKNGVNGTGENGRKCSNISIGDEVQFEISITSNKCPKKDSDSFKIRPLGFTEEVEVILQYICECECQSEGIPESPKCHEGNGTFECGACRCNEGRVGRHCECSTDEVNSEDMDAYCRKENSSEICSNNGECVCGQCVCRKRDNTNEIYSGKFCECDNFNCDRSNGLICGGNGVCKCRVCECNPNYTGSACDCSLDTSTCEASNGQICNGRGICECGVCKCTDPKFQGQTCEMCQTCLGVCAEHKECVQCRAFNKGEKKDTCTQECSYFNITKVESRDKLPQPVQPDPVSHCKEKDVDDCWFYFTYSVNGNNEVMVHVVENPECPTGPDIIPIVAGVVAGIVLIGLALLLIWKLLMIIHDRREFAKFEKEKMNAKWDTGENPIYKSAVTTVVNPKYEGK
# Chain of Integrin beta-1 (Homo sapiens) + Integrin alpha-4 (Homo sapiens) (P13612 whole entry, looked up): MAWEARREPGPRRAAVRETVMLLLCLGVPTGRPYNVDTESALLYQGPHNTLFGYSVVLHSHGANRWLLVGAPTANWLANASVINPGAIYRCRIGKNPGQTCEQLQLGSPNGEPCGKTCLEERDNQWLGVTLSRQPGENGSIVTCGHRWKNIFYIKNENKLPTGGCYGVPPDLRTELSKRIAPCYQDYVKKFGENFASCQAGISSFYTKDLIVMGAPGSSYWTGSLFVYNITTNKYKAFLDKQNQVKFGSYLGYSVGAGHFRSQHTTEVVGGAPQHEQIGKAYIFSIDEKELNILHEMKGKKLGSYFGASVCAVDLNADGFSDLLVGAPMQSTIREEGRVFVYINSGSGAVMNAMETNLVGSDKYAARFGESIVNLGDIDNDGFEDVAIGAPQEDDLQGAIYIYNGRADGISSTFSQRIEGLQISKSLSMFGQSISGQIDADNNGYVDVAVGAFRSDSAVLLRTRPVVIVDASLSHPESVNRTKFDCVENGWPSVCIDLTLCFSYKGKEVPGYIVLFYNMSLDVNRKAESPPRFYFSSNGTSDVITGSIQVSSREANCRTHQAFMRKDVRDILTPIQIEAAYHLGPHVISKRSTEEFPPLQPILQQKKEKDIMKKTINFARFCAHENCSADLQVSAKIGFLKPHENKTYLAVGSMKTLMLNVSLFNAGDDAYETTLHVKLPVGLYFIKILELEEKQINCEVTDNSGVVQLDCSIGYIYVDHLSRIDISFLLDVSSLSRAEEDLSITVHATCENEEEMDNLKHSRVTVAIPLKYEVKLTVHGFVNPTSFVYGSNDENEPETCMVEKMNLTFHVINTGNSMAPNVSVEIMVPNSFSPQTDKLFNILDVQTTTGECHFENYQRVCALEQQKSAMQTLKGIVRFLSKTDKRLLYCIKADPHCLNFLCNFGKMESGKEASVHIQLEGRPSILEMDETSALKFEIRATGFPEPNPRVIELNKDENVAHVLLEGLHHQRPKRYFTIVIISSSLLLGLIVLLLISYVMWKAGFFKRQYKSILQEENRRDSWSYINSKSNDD
# [8] = calorie-restriction mimetic ROS inhibitors, yeast – validation compound set, pilot screen (AID 2706;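 active = superoxide response below 65% of plate, a cut near 3 SD across the whole screen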;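 also: yeast exposed to compound for one week at 30 degrees C before staining; 100% = mean of all compound wells on the same plate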); settings: S. cerevisiae aging, superoxide DHE fluorescence; at 10 µM; stronger effect = lower value
# [9] = molecular target: Beta-adrenergic receptor kinase 1 (Homo sapiens) (UniProt P25098); test: GRK2 binders displacing RNA aptamer, biochemical, validation, human GRK2, bead flow cytometry (AID 488806;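 active = aptamer binding inhibition above 30%, about 3 SD of noise from non-fluorescent compounds; inactive = inhibition at or below 30%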); settings: bead-bound GRK2, FAM-aptamer displacement, at 10 µM, stronger effect = higher value
# Chain of Beta-adrenergic receptor kinase 1 (Homo sapiens) (P25098 whole entry, looked up): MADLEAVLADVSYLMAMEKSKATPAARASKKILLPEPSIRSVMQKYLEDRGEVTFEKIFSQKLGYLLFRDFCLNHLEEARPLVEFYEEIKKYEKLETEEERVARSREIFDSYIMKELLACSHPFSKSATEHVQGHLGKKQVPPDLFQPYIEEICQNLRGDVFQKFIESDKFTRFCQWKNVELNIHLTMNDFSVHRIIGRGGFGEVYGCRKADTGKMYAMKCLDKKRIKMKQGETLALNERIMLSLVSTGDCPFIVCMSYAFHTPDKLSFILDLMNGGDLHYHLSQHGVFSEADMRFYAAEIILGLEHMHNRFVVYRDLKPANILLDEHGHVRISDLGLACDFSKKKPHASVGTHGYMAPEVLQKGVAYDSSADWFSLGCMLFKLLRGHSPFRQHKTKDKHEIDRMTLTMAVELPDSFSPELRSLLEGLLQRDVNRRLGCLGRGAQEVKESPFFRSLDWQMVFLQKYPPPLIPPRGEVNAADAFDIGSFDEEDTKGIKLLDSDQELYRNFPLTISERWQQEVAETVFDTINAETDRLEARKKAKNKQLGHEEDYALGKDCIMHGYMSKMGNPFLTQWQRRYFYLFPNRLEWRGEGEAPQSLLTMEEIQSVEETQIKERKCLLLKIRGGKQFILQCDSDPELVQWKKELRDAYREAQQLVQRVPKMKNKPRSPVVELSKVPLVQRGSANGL
# [10] = molecular target: Beta-2 adrenergic receptor (Homo sapiens) (UniProt P07550); test: agonist-induced loss of surface beta2AR – cell-based, FAP fluorogen, flow cytometry, validation set, pilot screen (AID 504459;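 active = percent response above 42, roughly 3 SD of non-fluorescent test compounds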;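 also: agonist-driven loss of surface beta2AR via internalization measured by FAP dye flow cytometry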); settings: Am2.2-beta2AR cells, at 10 µM, stronger effect = higher value
# Chain of Beta-2 adrenergic receptor (Homo sapiens) (P07550 whole entry, looked up): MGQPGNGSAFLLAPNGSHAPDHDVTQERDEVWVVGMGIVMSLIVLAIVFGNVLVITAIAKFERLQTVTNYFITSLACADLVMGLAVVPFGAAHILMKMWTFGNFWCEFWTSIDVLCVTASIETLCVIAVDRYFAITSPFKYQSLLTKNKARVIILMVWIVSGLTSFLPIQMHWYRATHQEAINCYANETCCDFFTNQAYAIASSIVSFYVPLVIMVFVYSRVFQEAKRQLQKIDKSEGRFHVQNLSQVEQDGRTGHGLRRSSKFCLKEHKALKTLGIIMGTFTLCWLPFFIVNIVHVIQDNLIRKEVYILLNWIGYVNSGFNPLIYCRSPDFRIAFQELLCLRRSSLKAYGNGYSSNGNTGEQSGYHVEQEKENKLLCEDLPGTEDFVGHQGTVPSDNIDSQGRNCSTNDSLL
# [11] = molecular target: AP-2 complex subunit beta (Homo sapiens) (UniProt P63010); test: beta-arrestin/AP2 interaction blockers – biochemical, validation set, GST-AP2 beads, flow cytometry, pilot screen (AID 504541;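 active = inhibition above 54%, about 3 SD of non-fluorescent compounds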;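 also: AP2 carries R879A mutation and is captured from E. coli lysate; bead-bound FITC arrestin peptide fluorescence measuring arrestin peptide binding to AP2; 0% = DMSO wells and 100% = excess unlabeled arrestin peptide control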); settings: FITC arrestin peptide, at 10 µM, stronger effect = higher value, AP2 beta2 appendage fragment, R879A mutant
# Chain of AP-2 complex subunit beta (Homo sapiens) (P63010 whole entry, looked up, the tested form may be a part, one chain of several): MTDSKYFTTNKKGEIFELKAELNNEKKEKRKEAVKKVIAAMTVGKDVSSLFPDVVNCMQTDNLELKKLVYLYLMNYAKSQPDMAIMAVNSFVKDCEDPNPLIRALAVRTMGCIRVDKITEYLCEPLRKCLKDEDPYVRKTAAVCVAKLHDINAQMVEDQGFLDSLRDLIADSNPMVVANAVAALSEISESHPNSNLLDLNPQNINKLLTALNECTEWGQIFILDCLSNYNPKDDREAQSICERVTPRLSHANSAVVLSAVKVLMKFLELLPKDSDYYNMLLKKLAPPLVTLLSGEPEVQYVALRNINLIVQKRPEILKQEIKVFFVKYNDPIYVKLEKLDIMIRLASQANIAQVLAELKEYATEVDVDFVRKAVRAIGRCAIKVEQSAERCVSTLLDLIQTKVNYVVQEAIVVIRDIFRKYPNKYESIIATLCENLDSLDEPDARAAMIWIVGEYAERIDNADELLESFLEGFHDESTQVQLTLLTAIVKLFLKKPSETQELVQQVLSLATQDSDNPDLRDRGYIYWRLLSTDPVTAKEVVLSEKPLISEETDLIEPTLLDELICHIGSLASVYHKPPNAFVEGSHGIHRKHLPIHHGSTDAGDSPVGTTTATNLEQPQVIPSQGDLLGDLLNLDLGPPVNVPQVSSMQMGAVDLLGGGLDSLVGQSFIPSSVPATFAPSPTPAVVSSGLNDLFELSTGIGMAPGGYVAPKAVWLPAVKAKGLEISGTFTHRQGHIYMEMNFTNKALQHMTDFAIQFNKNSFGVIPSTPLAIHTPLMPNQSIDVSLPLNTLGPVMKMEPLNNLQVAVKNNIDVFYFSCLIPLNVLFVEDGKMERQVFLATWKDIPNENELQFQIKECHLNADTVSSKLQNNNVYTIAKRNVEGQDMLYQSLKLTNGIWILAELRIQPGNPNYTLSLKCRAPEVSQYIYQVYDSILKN
# [12] = cytosolic pH regulators acting via V-ATPase – S. cerevisiae, pHLuorin, HTS validation (AID 504600; in the data active = response above about 15%;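 also: plate controls were DMSO for no effect and reference compound for full effect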); settings: V-ATPase proton transport, at 10 µM, stronger effect = higher value
# [13] = test system: anti-desmoglein-3 scFv antibody binding to human DSG3; test: blockers of pathogenic pemphigus antibody–desmoglein-3 binding – biochemical, validation compound set, bead-based, flow cytometry, pilot screen (AID 588368;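 active = binding below the plate cutoff, the plate median minus 3 SD, with a reading above zero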;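 also: signal is the median channel fluorescence of bead-bound GFP antibody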); settings: Protein G beads, DSG3-Fc, scFv-GFP binding, at 10 µM, stronger effect = lower value
# [14] = Nile Red efflux blockade in pump-expressing yeast – validation compound set, multiplex, phenotypic, pilot screen (AID 588506;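 active = efflux inhibition above 0.42, the validation set average plus 4 SD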;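 also: Nile Red retained in cells so higher fluorescence means more efflux inhibition; 0 = negative control wells and 1 = enniatin B 25 µM full block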); settings: S. cerevisiae pump-expressing triplex, Nile Red efflux flow cytometry; at 10 µM; stronger effect = higher value; the pumps come from Candida albicans
# [15] = molecular target: ATP-binding cassette sub-family B member 6 (Homo sapiens) (UniProt Q9NP58); test: blockers of ABCB6-driven porphyrin uptake – K562-ABCB6 cells, flow cytometry, validation set, pilot screen (AID 588550;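 active = inhibition above the screen-wide mean plus 3 SD, about 51%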;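 also: 0% = DMSO wells and 100% = benzethonium chloride 70 µM positive control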); settings: K562-ABCB6 porphyrin accumulation, 1 h, at 10 µM, stronger effect = higher value
# Chain of ATP-binding cassette sub-family B member 6 (Homo sapiens) (Q9NP58 whole entry, looked up): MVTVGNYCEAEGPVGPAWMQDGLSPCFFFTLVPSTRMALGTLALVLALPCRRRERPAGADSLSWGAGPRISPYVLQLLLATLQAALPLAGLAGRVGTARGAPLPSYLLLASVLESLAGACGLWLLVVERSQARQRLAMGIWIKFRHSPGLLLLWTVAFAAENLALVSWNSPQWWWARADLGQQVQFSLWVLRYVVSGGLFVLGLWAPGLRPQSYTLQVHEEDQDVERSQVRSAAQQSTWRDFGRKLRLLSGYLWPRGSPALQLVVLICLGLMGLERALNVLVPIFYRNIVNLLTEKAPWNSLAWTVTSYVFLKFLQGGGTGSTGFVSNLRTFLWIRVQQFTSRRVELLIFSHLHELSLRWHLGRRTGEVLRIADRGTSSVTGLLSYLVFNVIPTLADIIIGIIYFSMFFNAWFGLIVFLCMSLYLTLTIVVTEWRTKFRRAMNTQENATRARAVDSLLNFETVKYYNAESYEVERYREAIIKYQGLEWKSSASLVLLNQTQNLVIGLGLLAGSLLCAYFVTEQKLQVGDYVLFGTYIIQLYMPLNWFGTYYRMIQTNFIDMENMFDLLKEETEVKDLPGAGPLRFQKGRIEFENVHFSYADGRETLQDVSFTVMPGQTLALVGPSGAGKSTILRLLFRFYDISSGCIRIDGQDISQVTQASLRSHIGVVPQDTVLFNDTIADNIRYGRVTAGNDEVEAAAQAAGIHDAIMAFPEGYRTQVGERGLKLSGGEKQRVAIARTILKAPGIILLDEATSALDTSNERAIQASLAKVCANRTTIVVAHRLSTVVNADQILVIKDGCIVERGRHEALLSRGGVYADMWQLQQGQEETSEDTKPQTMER
# [16] = AML differentiation inducers, ER-HoxA9 marrow cells – cell-based, GFP/MAC1 double positive, flow cytometry, validation set, primary screen (AID 588685;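 active = differentiation response of at least 50%, scaled between solvent and reference control, from cells with both markers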;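 also: compound exposure lasts four days before antibody staining and flow analysis; 0% = DMSO wells and 100% = 5 µM fulvestrant positive control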); settings: stronger effect = higher value, normalized: vehicle 0, fulvestrant 100
SMILES,percent of DMSO control GFP [1],GFP response vs DMSO [2],percent response of DMSO control [3],GFP response vs DMSO [4],"GFP response, % of DMSO [5]",double positive events [6],vesicle binding response [6],inhibition [7],superoxide response (% of plate) [8],aptamer binding inhibition [9],response [10],inhibition [11],response [12],binding (% of control) [13],efflux inhibition (fraction of control) [14],inhibition [15],differentiation response [16]
COc1ccc(CNC(=O)N[C@H](C(=O)O)C(C)C)cc1OC,92.6% (inactive),119% (inactive),111% (inactive),81.4% (inactive),89.8% (inactive),53.2%,186% (inactive),-9.06% (inactive),112% (inactive),-5% (inactive),-4.83% (inactive),-15.3% (inactive),1.94% (inactive),98.1% (inactive),0.3 (inactive),3% (inactive),7.37% (inactive)
CC12CCC(C(=O)N(CCC#N)CCC#N)(CC1=O)C2(C)C (stereo not drawn),100% (inactive),106% (inactive),95.8% (inactive),113% (inactive),108% (inactive),61.1%,5730% (inactive),6.4% (inactive),98% (inactive),3% (inactive),-1.84% (inactive),44.5% (inactive),0.52% (inactive),100% (inactive),-0.03 (inactive),9% (inactive),2.4% (inactive)
CN1C(C(=O)Nc2ccccn2)=C(O)c2sccc2S1(=O)=O,102% (inactive),97.7% (inactive),105% (inactive),93.7% (inactive),102% (inactive),63.2%,168% (inactive),-2.43% (inactive),113% (inactive),-6% (inactive),4.21% (inactive),6.73% (inactive),4.48% (inactive),96% (inactive),0.035 (inactive),9% (inactive),4.2% (inactive)
COC(=O)c1ccc(-c2ncc(-c3cccc4ccccc34)o2)cc1,98.2% (inactive),104% (inactive),105% (inactive),125% (inactive),109% (inactive),61.1%,170% (inactive),-29.2% (inactive),97.3% (inactive),-1% (inactive),-17.7% (inactive),21.1% (inactive),-15.9% (inactive),90.5% (inactive),0.17 (inactive),1% (inactive),6.83% (inactive)
Cc1ccc(O)c(CCc2ccccc2)n1,100% (inactive),109% (inactive),94.2% (inactive),90.7% (inactive),98.3% (inactive),61.6%,222% (inactive),-4.6% (inactive),106% (inactive),2% (inactive),-1.92% (inactive),3.07% (inactive),0.6% (inactive),98.4% (inactive),-0.04 (inactive),19% (inactive),6.11% (inactive)
CCOC(=O)[C@H]1O[C@@H]1C(=O)N[C@@H](CC(C)C)C(=O)NCCC(C)C,91.1% (inactive),135% (inactive),97.9% (inactive),82.5% (inactive),91.7% (inactive),55.3%,224% (inactive),6.46% (inactive),97% (inactive),3% (inactive),-8.75% (inactive),-3.19% (inactive),6.36% (inactive),106% (inactive),0.05 (inactive),7% (inactive),0.82% (inactive)
COc1ccc(NC2=C(Cl)C(=O)N(c3ccccc3)C2=O)c(OC)c1,105% (inactive),110% (inactive),107% (inactive),106% (inactive),109% (inactive),60.1%,159% (inactive),-1.09% (inactive),94.5% (inactive),1% (inactive),1.18% (inactive),0.15% (inactive),1.06% (inactive),97% (inactive),-0.25 (inactive),-3% (inactive),-4.57% (inactive)
Cc1ccc(Nc2ncccc2C(=O)O)cc1C,90.6% (inactive),123% (inactive),103% (inactive),80.3% (inactive),94.7% (inactive),64.4%,264% (inactive),8.4% (inactive),114% (inactive),2% (inactive),0.08% (inactive),-7.34% (inactive),-0.86% (inactive),105% (inactive),-0.31 (inactive),15% (inactive),6.55% (inactive)
CC(C)C12CN3CC(C(C)C)(CN(C1)C31C(=O)Nc3ccccc31)C2=O (stereo not drawn),106% (inactive),98.7% (inactive),99.7% (inactive),101% (inactive),98% (inactive),66.4%,190% (inactive),1.59% (inactive),110% (inactive),3% (inactive),9.28% (inactive),-3.03% (inactive),-0.51% (inactive),103% (inactive),0 (inactive),8% (inactive),-11.9% (inactive)
